The values below come from PubChem BioAssay (NCATS).

Assay [1] deals with Rap guanine nucleotide exchange factor 3 (Homo sapiens) (UniProt O95398). In words: Confirmatory qHTS for antagonist of cAMP-regulated guanine nucleotide exchange factor 3 (EPAC1) (AID 1645880).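 For activity, negative = inhibition: plate controls were DMSO only for no effect and full effect of the ATA control for full effect.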 Note: nearly all actives have a fitted effect of over 55% in size. Note: potency is the fitted concentration of half-maximal effect. To be noted: EPAC1 Rap1B-BODIPY-GDP exchange, fluorescence; activity, negative = inhibition: at 115 µM (top of the series). In outline:
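Released BODIPY-GDP fluoresces less than Rap1-bound BODIPY-GDP; the signal is followed at 480/540 nm at 5-min intervals over 30 min, after 5 min at room temperature. Reactions contain 100 nM EPAC1, 250 nM RAP1B-BODIPY-GDP and 50 uM GDP; results are normalized to ATA and DMSO.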

Assay [2] has the same target. In words: Confirmatory qHTS for agonist of cAMP-regulated guanine nucleotide exchange factor 3 (EPAC1) (AID 1645881).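 For activation: EPAC1 catalysed release of BODIPY-GDP from Rap1B seen as fluorescence loss; 100% = effect of cAMP agonist control.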 Note: nearly all actives have a fitted effect of over 75% in size. Note: potency is the fitted concentration of half-maximal effect.
Assay [3] has as its target Rap guanine nucleotide exchange factor 4 (Homo sapiens) (UniProt Q8WZA2). In words: Confirmatory qHTS for agonist of cAMP-regulated guanine nucleotide exchange factor 4 (EPAC2) (AID 1645884). For activation: % is set by controls: 0 for no effect and ±100 for the full control effect.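 Note: nucleotide exchange releases bodipy-GDP from Rap1 and this lowers its fluorescence; nearly all actives have a fitted effect of over 65% in size.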 Note: potency is the fitted concentration of half-maximal effect.
Assay [4] shares this target. In words: Confirmatory qHTS for antagonist of cAMP-regulated guanine nucleotide exchange factor 4 (EPAC2) (AID 1645885). For activity change, negative = inhibition: % is set by controls: 0 for no effect and ±100 for the full control effect. Note: nearly all actives have a fitted effect of over 25% in size. Note: potency is the fitted concentration of half-maximal effect.
Assay [5] has as its target Rap guanine nucleotide exchange factor 3 (Homo sapiens) (UniProt O95398). In words: Counterscreen qHTS for antagonist of cAMP-regulated guanine nucleotide exchange factor 3 (EPAC1) (AID 1645888). Note: % of control where 0% means no effect. The method, boiled down:
(§1)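 Rap1B-BODIPY-GDP 250 nM + GDP 50 uM; cpds 7-pt, final 9.74 nM–152 uM (activator mode) or from 7.32 nM upwards (inhibitor mode); RT; FI 480/540 nm at 5 and 30 min, then ± cAMP, reread.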

Assay [6] shares this target. In words: Counterscreen qHTS for agonist of cAMP-regulated guanine nucleotide exchange factor 3 (EPAC1) (AID 1645889). For activation: % of control where 0% means no effect. Note: nearly all actives have a fitted effect of over 40% in size. Note: potency is the fitted concentration of half-maximal effect. In outline: as §1

Results filed as inconclusive are left out. Values without a mark were called inactive. Active and inactive are the calls of the source. Calls come from the whole dose curve; as a rule, active = well fitted curve in the direction sought with a large enough effect; inconclusive = small, poorly fitted or top-dose-only effect, or another doubt; inactive = no such curve, though single readings can be large; an effect the other way counts as inactive or inconclusive.

Sequence of Rap guanine nucleotide exchange factor 3 (Homo sapiens) (O95398 whole entry, looked up): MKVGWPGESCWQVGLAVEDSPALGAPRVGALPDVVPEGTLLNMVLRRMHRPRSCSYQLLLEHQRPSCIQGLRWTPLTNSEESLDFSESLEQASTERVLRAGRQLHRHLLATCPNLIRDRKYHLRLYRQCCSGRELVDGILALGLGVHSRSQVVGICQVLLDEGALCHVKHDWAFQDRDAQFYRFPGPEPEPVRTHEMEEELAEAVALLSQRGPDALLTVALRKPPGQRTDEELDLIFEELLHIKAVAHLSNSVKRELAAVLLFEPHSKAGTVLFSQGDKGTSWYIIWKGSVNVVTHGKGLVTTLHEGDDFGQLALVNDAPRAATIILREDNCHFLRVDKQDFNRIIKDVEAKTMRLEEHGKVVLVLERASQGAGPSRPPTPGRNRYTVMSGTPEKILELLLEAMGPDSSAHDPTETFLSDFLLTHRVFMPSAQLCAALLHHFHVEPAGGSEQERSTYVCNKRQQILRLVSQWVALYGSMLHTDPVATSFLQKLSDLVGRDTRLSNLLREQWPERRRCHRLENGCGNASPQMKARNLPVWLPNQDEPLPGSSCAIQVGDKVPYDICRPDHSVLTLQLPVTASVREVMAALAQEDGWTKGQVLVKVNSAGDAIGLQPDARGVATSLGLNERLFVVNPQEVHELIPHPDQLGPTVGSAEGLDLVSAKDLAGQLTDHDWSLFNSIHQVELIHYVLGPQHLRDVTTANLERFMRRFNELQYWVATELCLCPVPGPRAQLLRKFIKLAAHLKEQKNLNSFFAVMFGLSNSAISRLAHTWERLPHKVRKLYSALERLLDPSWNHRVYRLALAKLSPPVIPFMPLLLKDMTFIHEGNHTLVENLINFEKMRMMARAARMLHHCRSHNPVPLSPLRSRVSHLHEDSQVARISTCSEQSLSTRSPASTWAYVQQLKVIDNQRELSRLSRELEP
Sequence of Rap guanine nucleotide exchange factor 4 (Homo sapiens) (Q8WZA2 whole entry, looked up): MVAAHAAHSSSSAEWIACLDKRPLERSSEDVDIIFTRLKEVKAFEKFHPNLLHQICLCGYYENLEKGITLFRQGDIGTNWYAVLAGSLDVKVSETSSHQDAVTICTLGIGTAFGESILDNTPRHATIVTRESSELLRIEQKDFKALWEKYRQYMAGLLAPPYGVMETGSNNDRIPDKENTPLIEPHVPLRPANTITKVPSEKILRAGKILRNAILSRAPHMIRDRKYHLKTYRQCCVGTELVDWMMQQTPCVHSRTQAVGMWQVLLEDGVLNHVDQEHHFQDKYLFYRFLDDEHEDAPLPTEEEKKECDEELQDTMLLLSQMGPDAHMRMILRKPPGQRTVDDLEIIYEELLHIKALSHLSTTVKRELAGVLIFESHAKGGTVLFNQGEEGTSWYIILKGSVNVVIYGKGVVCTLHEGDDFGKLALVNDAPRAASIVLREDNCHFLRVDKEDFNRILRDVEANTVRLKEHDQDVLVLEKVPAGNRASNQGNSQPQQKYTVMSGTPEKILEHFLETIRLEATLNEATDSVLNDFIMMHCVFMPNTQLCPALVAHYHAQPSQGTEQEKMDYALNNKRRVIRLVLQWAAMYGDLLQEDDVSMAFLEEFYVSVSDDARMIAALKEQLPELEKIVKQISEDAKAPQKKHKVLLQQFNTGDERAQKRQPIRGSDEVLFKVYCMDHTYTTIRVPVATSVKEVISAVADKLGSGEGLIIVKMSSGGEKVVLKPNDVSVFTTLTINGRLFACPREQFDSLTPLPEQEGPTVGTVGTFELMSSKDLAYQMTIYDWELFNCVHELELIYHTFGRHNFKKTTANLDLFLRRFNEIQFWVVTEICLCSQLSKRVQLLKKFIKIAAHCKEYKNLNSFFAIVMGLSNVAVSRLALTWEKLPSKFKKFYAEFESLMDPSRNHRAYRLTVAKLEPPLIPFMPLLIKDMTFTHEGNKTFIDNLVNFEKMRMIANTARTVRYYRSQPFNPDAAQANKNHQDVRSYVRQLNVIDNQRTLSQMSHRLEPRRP

In the case of `CN1OC[C@@H]2CN(Cc3ccc(Cl)cc3)[C@H](c3ccc(-n4ccnc4)cc3)C[C@@H]21`, the Potency entry in assay [1] and in assay [2] was “inactive” throughout. For the same molecule, the activation in assay [3] was 4.62% [at 17.1 µM, percent relative to cAMP agonist control].

For `CCC(C)Sc1nc2c(c(=O)[nH]c(=O)n2C)n1CC(O)COc1cccc2ccccc12` (configuration not stated), the Potency entry in assay [1], in assay [2], in assay [3], in assay [4], in assay [5] and in assay [6] was “inactive” in each case.

As to `CCOC(=O)c1c(NC(=O)CSc2nnc(C)c(=O)[nH]2)sc(C)c1-c1ccc(C)cc1`, the Potency in assay [1] is 75.7 µM (active). For the same molecule, the Potency entry in assay [2] and in assay [3] was “inactive” each time.

On to `COc1ccccc1CCC(=O)Nc1cc(S(=O)(=O)N2CCCCC2)ccc1N1CCN(C)CC1`, for which the Potency result in assay [1], in assay [2], in assay [3], in assay [4] and in assay [5] was “inactive” throughout. Further, the Potency in assay [6] is 63.1 µM (active).

Consider `COC(=O)c1ccc(CSc2ccc3nnc(-c4cccc(F)c4)n3n2)o1`, for which the Potency result in assay [1], in assay [2] and in assay [4] was “inactive” each time. In addition, the activation in assay [3] is -3.47% [at 17.1 µM, percent relative to cAMP agonist control]; in assay [6], 0.6% [at 30.8 µM]. In addition, in assay [5], the activity change, negative = inhibition is -19.6% [at 30.8 µM].

As to `COC(=O)c1ccc2nc(-c3ccccc3)c(Cc3ccccc3C(F)(F)F)n2c1`, the Potency result in assay [1], in assay [2], in assay [3], in assay [5] and in assay [6] was “inactive” in each case. For the same molecule, the Potency in assay [4] is 0.757 µM (active).

Consider `CCn1c(O)c(/C=N/NC(=O)c2ccncc2)c(=O)n(CC)c1=S`, for which the Potency result in assay [1] was “inactive”. Moreover, the Potency was 35.5 µM (active) in assay [2] and 25.1 µM (active) in assay [3].

In the case of `C[C@H]1CN([C@@H](C)CO)C(=O)CCCn2cc(nn2)CO[C@@H]1CN(C)S(=O)(=O)c1ccc(-n2cccn2)cc1`, the Potency entry in assay [1], in assay [2], in assay [3], in assay [4], in assay [5] and in assay [6] was “inactive” in each case.

With `COC(=O)/N=C(/Cc1ccc(OC)cc1)c1ccc(OC)cc1`, the Potency entry in assay [1], in assay [2] and in assay [3] was “inactive” each time.

With `CCCCc1nc(SCCOC)c2c(=O)n(C)c(=O)n(C)c2n1`, the Potency result in assay [1], in assay [2] and in assay [4] was “inactive” each time. Moreover, the activation is 4.93% [at 17.1 µM, percent relative to cAMP agonist control] in assay [3] and -0.239% [at 30.8 µM] in assay [6]. Further, the activity change, negative = inhibition in assay [5] is -15.9% [at 30.8 µM].

In the case of `Cc1nnc(SCc2nnc(-c3ccc(Cl)cc3)o2)n1-c1ccccc1`, the Potency result in assay [1], in assay [2], in assay [3], in assay [4], in assay [5] and in assay [6] was “inactive” each time.

As for `Cc1cc2oc(=O)cc(CN3CCCC3)c2cc1Cl`, the Potency result in assay [1], in assay [2] and in assay [4] was “inactive” in each case. In addition, the activation in assay [3] was -3.71% [at 17.1 µM, percent relative to cAMP agonist control]; in assay [6] it was 28.8% [at 30.8 µM]. Besides, in assay [5], the activity change, negative = inhibition was 3.14% [at 30.8 µM].

On to `CC(Oc1ccc(Br)cc1)C(=O)NCC(c1cccs1)N1CCOCC1` (configuration not stated), for which the Potency entry in assay [1], in assay [2], in assay [3], in assay [4], in assay [5] and in assay [6] was “inactive” in each case.

For `COC(=O)c1cn(S(=O)(=O)c2ccccc2)c2ccccc12`, the Potency entry in assay [1] and in assay [2] was “inactive” in each case.

`COc1ccc(S(=O)(=O)N2CCCCC2)cc1C(C)C`: the Potency result in assay [1], in assay [2], in assay [3], in assay [5] and in assay [6] was “inactive” in each case. In addition, in assay [4], the Potency is 8.49 µM (active).

Turning to `Cc1cc(C)c(S(=O)(=O)N2CCCC2)c(C)c1`, the Potency result in assay [1], in assay [2] and in assay [3] was “inactive” each time.

For `CCOc1ccc(/C=C2\SC(=S)NC2=O)cc1OC`, in assay [1], the Potency was 15.1 µM (active). Further, the Potency entry in assay [2], in assay [3], in assay [4], in assay [5] and in assay [6] was “inactive” throughout.

For `Cc1cccc(C(=O)Nc2cc(S(=O)(=O)N3CCOCC3)ccc2N2CCCC2)c1`, the Potency entry in assay [1], in assay [2], in assay [3], in assay [4], in assay [5] and in assay [6] was “inactive” throughout.

With `CCc1nnc(NS(=O)(=O)c2ccc(NCc3cc(Cl)ccc3O)cc2)s1`, the Potency in assay [1] is 39.8 µM (active). Besides, the Potency result in assay [2] and in assay [4] was “inactive” in each case. Further, the activation in assay [3] is -0.696% [at 17.1 µM, percent relative to cAMP agonist control]. For the same molecule, in assay [5], the activity change, negative = inhibition is -8.7% [at 30.8 µM].

As for `Cc1ccc(-c2nc(S(=O)(=O)c3ccc(C)cc3)c(N3CCOCC3)o2)cc1`, in assay [1], the Potency entry was “inactive”.

Consider `COc1ccc(OCC(=O)OCCNC(=O)c2cccnc2)cc1`, for which the Potency entry in assay [1], in assay [2] and in assay [4] was “inactive” in each case. The activation in assay [3] was -1.04% [at 17.1 µM, percent relative to cAMP agonist control]. The activity change, negative = inhibition in assay [5] is -8.99% [at 30.8 µM].

In the case of `Cc1ccc(NC(=O)Cn2nnc(-c3nc(-c4ccncc4)no3)c2N)c(C)c1`, the Potency result in assay [1], in assay [2], in assay [3], in assay [4], in assay [5] and in assay [6] was “inactive” each time.

For the molecule `Cc1ccc(Cc2cnc(N3C(=N)SC(c4ccccc4)C3=O)s2)cc1` (configuration not stated), the Potency result in assay [1], in assay [2] and in assay [4] was “inactive” throughout. The activation in assay [3] was 9.77% [at 17.1 µM, percent relative to cAMP agonist control]; in assay [6] it was 27.7% [at 30.8 µM]. In addition, the activity change, negative = inhibition in assay [5] was -12.3% [at 30.8 µM].
